# Data from PubChem BioAssay AID504339 (National Center for Advancing Translational Sciences (NCATS), 2011).
# The campaign covered roughly 390,000 compounds. About 17,000 (4.4%) were called active. Another 8% or so got no clear call; they are omitted. For the sample, actives were picked, then their nearest neighbours and some compounds at random. Unmarked numbers belong to inactive results. Calls follow the shape of the dose curve; as a rule, active = well fitted inhibition curve with a large enough effect; inconclusive = small, poorly fitted or top-dose-only effect; inactive = no such curve, though single readings can be large or run the other way.
# Target: Lysine-specific demethylase 4A (Homo sapiens) (UniProt O75164)
# Sequence (O75164 whole entry, looked up, the tested form may be a part): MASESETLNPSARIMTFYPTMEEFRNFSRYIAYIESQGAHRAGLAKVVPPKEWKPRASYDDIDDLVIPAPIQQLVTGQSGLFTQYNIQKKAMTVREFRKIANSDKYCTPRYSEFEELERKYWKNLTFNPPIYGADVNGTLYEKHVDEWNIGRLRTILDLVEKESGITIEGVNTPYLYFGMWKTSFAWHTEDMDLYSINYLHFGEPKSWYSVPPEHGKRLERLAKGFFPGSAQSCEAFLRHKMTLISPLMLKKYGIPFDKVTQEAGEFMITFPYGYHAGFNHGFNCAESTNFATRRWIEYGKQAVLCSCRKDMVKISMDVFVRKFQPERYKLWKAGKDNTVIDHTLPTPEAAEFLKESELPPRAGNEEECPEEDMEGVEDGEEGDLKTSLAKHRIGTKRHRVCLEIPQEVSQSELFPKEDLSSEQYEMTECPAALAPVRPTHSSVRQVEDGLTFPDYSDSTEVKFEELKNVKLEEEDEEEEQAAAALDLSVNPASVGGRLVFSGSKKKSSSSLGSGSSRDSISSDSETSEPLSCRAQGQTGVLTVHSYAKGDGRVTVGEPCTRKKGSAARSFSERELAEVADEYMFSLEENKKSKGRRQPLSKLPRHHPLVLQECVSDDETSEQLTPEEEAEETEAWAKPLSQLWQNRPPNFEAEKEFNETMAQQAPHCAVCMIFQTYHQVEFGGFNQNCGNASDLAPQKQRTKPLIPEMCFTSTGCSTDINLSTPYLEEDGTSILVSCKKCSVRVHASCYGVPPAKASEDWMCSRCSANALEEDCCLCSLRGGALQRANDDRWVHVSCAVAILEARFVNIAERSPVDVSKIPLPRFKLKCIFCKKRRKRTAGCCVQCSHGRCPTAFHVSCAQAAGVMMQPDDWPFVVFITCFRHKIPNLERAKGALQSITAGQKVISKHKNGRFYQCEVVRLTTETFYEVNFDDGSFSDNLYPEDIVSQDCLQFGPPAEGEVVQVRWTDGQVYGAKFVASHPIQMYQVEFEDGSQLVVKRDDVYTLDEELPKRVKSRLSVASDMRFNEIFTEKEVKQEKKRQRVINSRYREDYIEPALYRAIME
# Assay: qHTS Assay for Inhibitors of JMJD2A-Tudor Domain; also: nearly all actives have a fitted effect of over 50% in size
# Details: AlphaScreen JMJD2A-Tudor / H3K4me3 peptide binding; series mostly up to 114 µM; activity change, negative = inhibition: at the top concentration
# % is scaled to controls: 0 for no effect and ±100 for the full control effect; potency is read from the fitted curve at half-maximal effect.
Structure (SMILES),"activity change, negative = inhibition [%]",Potency
Cc1ccccc1CSc1nc2c([nH]c3ccccc32)c(=O)n1C,-7.74,–
CCCCc1nnc(NC(=O)CSc2nc(C)cc(=O)[nH]2)s1,-18.6,–
CCC(=O)Nc1nc(C)c(C(=O)Nc2cccc(Cl)c2)s1,-14.8,–
CCn1c(SCC(=O)NC2=NCCS2)nnc1C(C)NC(=O)c1ccccc1F (centres undefined),0.714,–
O=C(NCCN1CCOCC1)Nc1cccc(Cl)c1,4.56,–
COc1ccc(NS(=O)(=O)c2cc3c4c(c2)CC(=O)N4CCC3)cc1Cl,-14,–
COCCNC(=O)CSc1c(C)cnc2c1c(=O)n(C)c(=O)n2C,-4.22,–
COCCNC(=O)c1cc(-c2cccc(Cl)c2)on1,-21.2,–
COc1ccc(C(CCN2CCOCC2)c2c(OC)cc(OC)c3c2OC(=O)CC3c2ccc(OC)cc2)cc1 (centres undefined),–,35.5 µM (active)
Cc1ccc(NCc2n[nH]c(=S)n2-c2ccccc2)cc1Cl,-18.5,–
Cn1c(=O)c2c(nc(SCC(=O)Nc3ccc(F)cc3)n2Cc2ccccc2)n(C)c1=O,2.06,–
CCN(CC)c1cc(NC2CCCCC2)c2c3c(onc13)-c1ccccc1C2=O,–,8.91 µM (active)
Cc1ccc(CCNC(=O)Cn2c(-c3cccs3)cc3cc(F)ccc32)cc1,-6.62,–
COc1cc(NS(=O)(=O)c2ccc3c(c2)OCC(C(=O)N2CCCC2)O3)cc(OC)c1 (centres undefined),-25.3,–
Cc1c(C)n2c(SCC(=O)N3CCCC3)nnc2[nH]c1=O,1.7,–
Cc1ccc(-n2cnc3cc(C(=O)NCCC4=CCCCC4)ccc32)cc1Cl,-26.9,–
CCOc1ccc(-c2cc3nc(C4CCN(C(=O)OC(C)(C)C)CC4)c(C(=O)Nc4ccc(C(=O)OC)cc4)cn3n2)cc1,-12.3,–
S=C(NCCCc1cnc[nH]1)NCCCN(Cc1ccc(Cl)c(Cl)c1)c1ccc(Br)cn1,–,44.7 µM (active)
CCOC(=O)c1ccc(NC(=O)Cn2c(=O)cc(C)c3c(C)nn(-c4cccc(F)c4)c32)cc1,-6.67,–
COc1ccc(NC(=O)c2cc3cc(C)ccc3n2C)cc1,-2.32,–
O=C(Nc1ccc(S(=O)(=O)Nc2ncccn2)cc1)C12CC3CC(CC(C3)C1)C2,-12.5,–
COc1ccc(-c2nn(CC(=O)NC3CCCC3)c3c2cnc2ccc(F)cc23)cc1,-9.67,–
Cc1ccc(-n2nc(C)c3c(C)cc(=O)n(CC(=O)Nc4ccc(C(C)C)cc4)c32)cc1,-1.33,–
CCCNc1ncnc2c1c(-c1ccccc1)cn2-c1ccc(OCC)cc1,-30,–
Cc1nn(C(C)C(=O)Nc2ccc(C(C)C)cc2)c(=O)c2c1sc1ccccc12 (centres undefined),-22.2,–

Structure (SMILES),"activity change, negative = inhibition [%]",Potency
COc1ccccc1-c1nnc(-c2ccc(F)cc2)o1,-3.47,–
O=C(CC1N=C2c3ccccc3N=C(SCc3cccc(Cl)c3)N2C1=O)NCc1ccc2c(c1)OCO2 (centres undefined),-21.7,–
O=C(CCc1nc(CN2CCN(S(=O)(=O)c3ccc(F)cc3)CC2)no1)N1CCCCC1,-35.2,–
CC1Cc2cc(/C(O)=C3\C(=O)C(=O)N(CCN4CCOCC4)C3c3ccccc3F)ccc2O1 (centres undefined),–,39.8 µM (active)
CSc1nc(Nc2ccc(F)cc2)cc(-c2ccccc2)n1,43.4,–
CCOc1ccc(S(=O)(=O)Nc2ccc3oc4c(c3c2)CC(C)CC4)cc1 (centres undefined),-24.4,–
COc1ccc(CCNC(=O)c2ccc3c(c2)sc2nc(-c4ccc(C)cc4)cn23)cc1OC,-2.96,–
O=C1C=CC(=O)N1c1ccc(N2CCCCC2)cc1,–,20 µM (active)
COc1ccc(-c2cc(-c3ccccc3)nc3c2COc2ccc(Cl)cc2-3)cc1,7.09,–
COC(=O)c1ccccc1NC(=O)c1ccc(C#N)cc1,-6.85,–
CN(CC#CCC(c1ccccc1)c1ccccc1)C(C)(C)C,-24.1,–
Cc1cc(C)c2oc(C(=O)Nc3c(C(=O)Nc4ccccc4)oc4ccccc34)cc(=O)c2c1,-6.25,–
NC(=O)c1c(Nc2nc3c(F)cccc3s2)sc2c1CCCC2,-32.5,–
CCNS(=O)(=O)c1ccc(NC(=O)CSc2nc(-c3ccco3)cc(C(F)(F)F)n2)cc1,-13.4,–
CCCCC(=O)NC(c1ccc(OC)c(OC)c1)c1ccc2cccnc2c1O (centres undefined),–,56.2 µM (active)
Cc1cccc(C(=O)N2CCN(S(=O)(=O)N3CCCCC3)CC2)c1,1.46,–
CC(=O)Nc1cc(C(=O)NCc2ccc(F)cc2Cl)ccc1Sc1ccc(Cl)cc1,-17.1,–
CC(C)n1cnc2c(NCc3ccccc3)cc(OCC3CCN(C)CC3)cc21,–,39.8 µM (active)
CCCCC(CC)CNC(=O)C1CCN(S(=O)(=O)c2cccc3nsnc23)CC1 (centres undefined),-17.7,–
CCN(CC)S(=O)(=O)c1cccc(NC(=O)c2ccc(S(=O)(=O)N3CCCC3)cc2)c1,-24.2,–
COc1ccc(CCNC(=O)c2cc3cccc4c3n2CC(C)S4)c(OC)c1OC (centres undefined),-10.7,–
O=C(O)c1cccc2c1C(=O)N(C1CCCCC1)C2,-27.1,–
CCN(CC)S(=O)(=O)c1nnc(NC(=O)COc2ccccc2Cl)s1,–,31.6 µM (active)
O=C(Cn1nc(CNc2ccc(Cl)cc2)[n+]2c1CCCCC2)c1ccc(Cl)cc1,–,44.7 µM (active)
